Screen size: about 260,000 compounds; about 1,500 (0.58%) were called active. Roughly 5% stayed inconclusive and do not appear here.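 How the source made its calls: active means inhibition above a set limit at one or more doses, reproduced on every date tested; inconclusive means results disagree between test dates, or hit never tested in dose response; inactive means the rest.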 A selection follows. Results with a measured potency or affinity are listed apart.
The molecules below were run against Virion infectivity factor (Human immunodeficiency virus type 1 group M subtype B (isolate BH10)) + Virion infectivity factor (Human immunodeficiency virus type 1 group M subtype B (isolate BRU/LAI)) + Virion infectivity factor (Human immunodeficiency virus type 1 group M subtype B (isolate PCV12)) + Virion infectivity factor (Human immunodeficiency virus type 1 group M subtype B (isolate HXB2)) + DNA dC->dU-editing enzyme APOBEC-3G (Homo sapiens) (UniProt P69720+P69721+P69722+P69723+Q9HC16) (assay: HIV-1 Vif–A3G interaction blockers – biochemical, TR-FRET, GST-Vif 1-94, biotin-A3G peptide, dose response retest, primary screen (AID 1117319;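 further: Vif residues 1-94 fused to GST binding biotinylated APOBEC3G peptide 110-148; 0% = full assay without inhibitor and 100% = GST in place of GST-Vif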)). Details: TR-FRET GST-Vif / biotin-A3G peptide binding; active compounds read high.

inhibition, inactive:
COc1ccc(OC)c(NC(=O)CNC(=O)Cn2c(C)cc3ccccc3c2=O)c1 7.41%
O=C(c1ccco1)N1CCN(C(=O)C2Cc3ccccc3CN2S(=O)(=O)c2ccc(F)cc2)CC1 (stereo not given) -4.72%
CN(Cc1cccc2cnccc12)C(=O)c1cc(COc2ccc(F)cc2F)on1 -7.76%
COc1cccc(CN2CCN(Cc3cccc4c3OCO4)CC2CCO)c1 (stereo not given) -2.33%
CCOC(=O)C(C(=O)NCc1ccc(F)cc1)c1ncc(C(F)(F)F)cc1Cl (stereo not given) 5.68%
Nc1ncnc(Nc2cc(C(F)(F)F)cc(C(F)(F)F)c2)n1 11%
COc1ccc(C(=O)N/C(=C/c2cccnc2)C(=O)N2CCCCCC2)cc1OC 2.36%
COc1ccccc1C(=O)N/C(=C\c1ccc(Br)cc1)C(=O)NCCC(=O)O -1.86%
Cc1oc(/N=C/c2ccc(O)cc2O)c(C#N)c1C -3.01%
Cc1oc(/N=C/c2ccccc2O)c(C#N)c1C 6.98%
Clc1cccc(C2=NOC(c3nnc(-c4ccccc4)o3)C2)c1 (stereo not given) -9.96%
Cc1cc(C)c(OCCNC(=O)c2ccccc2Sc2ccccc2C#N)c(C)c1 -2.47%
CC(=O)Oc1ccc(N2C(=O)C3C4C=CC(O4)C3C2=O)cc1 (stereo not given) -0.5%
O=C(O)CSc1c2c(nc3cc(C(=O)N4CCCC4)ccc13)CCCC2 4.71%
CCCN(C(=O)c1ccc2c(SCC(=O)O)c3c(nc2c1)CCC3)c1cccc(C)c1 18.7%
CCOC(=O)C1CCN(C(=O)c2ccc3c(SCC(=O)O)c4c(nc3c2)CCCC4)CC1 -8.86%
CCC(C)NC(=O)c1ccc2c(SCC(=O)O)c3c(nc2c1)CCCC3 (stereo not given) 7.55%
COc1cccc(/C=C2\SC(=S)N(CC(=O)N(C)C3CCS(=O)(=O)C3)C2=O)c1 (stereo not given) 3.59%
Cc1c(Cl)cccc1Nc1nc(N)nc(CSC(=S)N2CCOCC2)n1 0.88%
NS(=O)(=O)c1ccc(CCNS(=O)(=O)c2ccccc2)cc1 22.8%
O=C(CSc1ccc2nnc(-c3ccncc3)n2n1)Nc1nccs1 -1.26%
O=S(=O)(NCCN1CCCC1)c1ccc(C(F)(F)F)cc1 1.25%
Cc1cc(-c2ccccc2)[nH]c(=O)c1C#N -1.26%
N#Cc1c(-c2ccccc2)cc(-c2ccccc2)[nH]c1=O -8.66%
N#Cc1c(-c2cccc(Br)c2)cc(-c2ccco2)[nH]c1=O 15.1%
COc1ccc(-c2cc(C(F)(F)F)c(C#N)c(=O)[nH]2)cc1 -2.26%
COC(=O)c1ccc(NC(=S)N2CCN(Cc3ccccc3)CC2)cc1 10.9%
O=C(c1ccc(COc2ccc3ccccc3c2)o1)N1N=C(C(F)F)CC1(O)C(F)F (stereo not given) -0.12%
COc1cc2[nH]c(=S)nc(NCc3ccc(C)cc3)c2cc1OC -6.65%
O=C1C(O)=CC(=C(c2ccccc2)c2ccccc2)c2ccccc21 15.1%
Cc1ccc2c(CC(=O)OCc3csc(C)n3)coc2c1 11.1%
COc1cccc(OC)c1C(=O)OCC(=O)NCC(C)C 14.3%
CC1(C)N([O-])C2=C(CCCC2)[N+]1=O 4.01%
CCC1(C)N([O-])C(C)=C(c2ccccc2)[N+]1=O (stereo not given) 4.55%
CCc1ccc(N(C(=O)c2csnn2)C(C(=O)NC(C)(C)C)c2ccccn2)cc1 (stereo not given) 0.91%
O=C(c1n[nH]c(=O)c2ccccc12)N1CCN(Cc2ccc3c(c2)OCO3)CC1 4.07%
CCN(CC(=O)Nc1c(F)cccc1F)C(=O)c1ccc(N2CCCC2=O)cc1 -13.8%
CCOC(=O)c1csc(NC(=O)c2cc3ccccc3o2)n1 0.78%
Cc1csc(NC(=O)c2cc3ccccc3o2)n1 0.57%
Cc1ccc(OCC(=O)NCc2ccc3c(c2)OCO3)c([N+](=O)[O-])n1 8.23%
CC(C)C(=O)Nc1nnc(Cc2ccccc2)s1 -2.22%
CCN1CCC(=NNC(=O)c2ccco2)CC1 5.57%
CNC(=O)CC12CC3CC(CC(C3)C1)C2 6.4%
CCOP(=O)(OCC)c1nc(-c2cccc([N+](=O)[O-])c2)oc1N1CCCCC1 5.71%
COc1ccc(CCn2c(C)cc(C(=O)CSc3nnnn3C)c2C)cc1 26.9%
Cc1cc(C(=O)CSc2nnnn2C)c(C)n1CCc1ccc(F)cc1 15.4%
CNC(=O)c1sccc1SCc1c(Cl)cccc1Cl -1.14%
CC1=C(C(=O)OCC(Cl)(Cl)Cl)N2C(=O)C(NC(=O)Cc3ccccc3)C2SC1 (stereo not given) 67.2%
Cc1nnc(SCC2=C(C(=O)O)N3C(=O)C(NC(=O)Cc4ccccc4)C3SC2)s1 (stereo not given) 7.27%
COc1ccccc1N1CC(C(=O)OCc2nc(N)nc(Nc3ccccc3)n2)CC1=O (stereo not given) 15.4%
CC1(C(=O)N2CCOCC2)CCCCC1 -0.21%
Cc1cc(C)cc(OCC(=O)Nc2cc(C)on2)c1 0.63%
CCn1c(CNC(=O)c2cccc(C)c2)nnc1SCC(=O)NC1=NCCS1 -12%
CCOC(=O)N1CCN(C(=O)COc2ccc(S(=O)(=O)NC(C)C)cc2)CC1 -4.61%
CCCNS(=O)(=O)c1ccc(OCC(=O)N2CCC(C(=O)OCC)CC2)cc1 -4.14%
O=C(Nc1ccc2c(c1)OCCO2)c1ccc(Cl)cc1 -3.98%
CC(=O)c1cc2c(cc1NC(=O)c1cccc(S(=O)(=O)N3CCN(C)CC3)c1)OCO2 -12.7%
C/C(=N\NC(=O)c1ccc(=O)[nH]n1)c1cccnc1 3.66%
CC(C)(C)C(=O)OCc1nc(-c2ccc(Cl)cc2)cs1 -5.87%
COc1ccc(-c2csc(COC(=O)C(C)(C)C)n2)cc1 -3.51%
